Experimental data taken from PubChem BioAssay (NCI).
This is part of a sample that, as a whole, favours compounds with a hit. Of some 79,000 tested, about 15% had one in any assay. Values without a mark were called inactive. The source made the active and inactive calls. No stated cut-off is given here; in the data, active means growth inhibition above about 70%; inactive means the rest.

experiment: NCI Yeast Anticancer Drug Screen. Data for the sgs1 mgt1 strain (AID 161);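 further: 0% = growth of cultures given vehicle only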; settings: S. cerevisiae sgs1 mgt1 strain, at 50.0 µM, stronger effect = higher value
Method in brief: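 Inhibition of yeast growth, normalised to vehicle-treated controls, is reported for a strain bearing genetic alterations in DNA damage repair.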

Question: Which growth inhibition does the source give for `O=C(CCCc1ccccc1)OCC(=O)c1ccc(-c2ccccc2)cc1` here?
Answer: The growth inhibition was 11.2%.

Question: With `O=COC1CC2CC1c1ccccc12` (stereo not given) as the compound, how does the growth inhibition read?
Answer: Its growth inhibition is -1.7%.

Question: For `Cc1cccc(C(O)(c2cccc(C)c2)C2(O)CCCCC2)c1`, which growth inhibition is on record?
Answer: Its growth inhibition is -0.9%.

Question: For `c1ccc2c(c1)NCCOCCNc1ccccc1OCCNCCO2`, which growth inhibition is on record?
Answer: The growth inhibition was 14.1%.

Question: Which growth inhibition does the source give for `CC(SSc1ccc(C(C)(C)C)cc1)c1ccccc1` (stereo not given) here?
Answer: The growth inhibition was -11.1%.

Question: For `O=C1C(N=Nc2ccc(S(=O)(=O)Nc3ccccn3)cc2)C(=O)N(c2ccccc2)C(=S)N1c1ccccc1`, which growth inhibition is on record?
Answer: Its growth inhibition is 8.25%.

Question: Which growth inhibition does the source give for `COc1ccc(NS(=O)(=O)c2ccc(N=Cc3c4ccccc4nc4ccccc34)cc2)nn1` here?
Answer: Its growth inhibition is 91.6% (active).

Question: With `CN(C)CCCN1c2ccccc2Sc2ccc3ccccc3c21` as the compound, how does the growth inhibition read?
Answer: Its growth inhibition is -43%.

Question: Which growth inhibition does the source give for `COC(=O)C1(CC(=O)C2CC2)NC(=S)NC(=O)C1C#N` (stereo not given) here?
Answer: Its growth inhibition is -12.3%.

Question: Which growth inhibition does the source give for `O=C1N=C(c2ccccc2)C(c2ccccc2)N1` (stereo not given) here?
Answer: Its growth inhibition is 12.9%.

Question: Which growth inhibition does the source give for `COc1ccc(C(=O)C[n+]2cc(Br)cc(Br)c2)cc1` here?
Answer: Its growth inhibition is -7%.

Question: Which growth inhibition does the source give for `C=C1C(=O)OC2/C=C(\C)C(OC(C)=O)C3OC3C(C)(O)CC(OC(=O)/C(C)=C/C)C12` (stereo not given) here?
Answer: The growth inhibition was -15.4%.

Question: With `CC(=O)N/C(=C\c1ccccc1)C(N)=O` as the compound, how does the growth inhibition read?
Answer: Its growth inhibition is 1.2%.

Question: Which growth inhibition does the source give for `CNC(=S)N(C)/N=C/c1ccccc1` here?
Answer: Its growth inhibition is -3.75%.

Question: For `N#CC(c1ccccc1)N(CCCCCCN(C(=O)c1ccccc1)C(C#N)c1ccccc1)C(=O)c1ccccc1` (stereo not given), which growth inhibition is on record?
Answer: The growth inhibition was 20.3%.

Question: Which growth inhibition does the source give for `CCOC(=O)c1cccc(NC(=O)CCl)c1` here?
Answer: The growth inhibition was 37.6%.

Question: For `CC1(C)C(C#N)C1C1=C(N2CCOCC2)[C@]2(C)C(OC(=O)c3ccccc3)CC[C@@H]2C1` (stereo not given in full), which growth inhibition is on record?
Answer: Its growth inhibition is -8.7%.

Question: For `CC(=O)Nc1ccc2ccccc2c1SC1CC(=O)N(c2ccccc2)C1=O` (stereo not given), which growth inhibition is on record?
Answer: Its growth inhibition is -26.2%.

Question: For `Clc1ccc(CSc2cnnc(Cl)c2SCc2ccc(Cl)cc2)cc1`, which growth inhibition is on record?
Answer: The growth inhibition was 8.2%.

Question: Which growth inhibition does the source give for `CN(C(=O)Sc1ccc([N+](=O)[O-])cc1)c1ccc([N+](=O)[O-])cc1` here?
Answer: Its growth inhibition is 9.8%.

Question: Which growth inhibition does the source give for `Nc1nc2c(ccc3ccccc32)[nH]1` here?
Answer: Its growth inhibition is 8.4%.

Question: With `O=[N+]([O-])C(C(Cl)=C(Cl)Cl)=C(n1nnc2ccccc21)n1nnc2ccccc21` as the compound, how does the growth inhibition read?
Answer: The growth inhibition was 25.3%.

Question: For `CC(=O)S`, which growth inhibition is on record?
Answer: The growth inhibition was -11.9%.

Question: Which growth inhibition does the source give for `O=C(O)C(c1cccs1)C1(O)CCCCC1` (stereo not given) here?
Answer: The growth inhibition was -2.25%.

Question: Which growth inhibition does the source give for `CCOC(=O)c1[nH]c(COC(C)=O)c2c1CCCCCCCCCC2` here?
Answer: The growth inhibition was 6.05%.

Question: For `O=C(CC(=O)c1ccccc1)Cc1ccccc1.O=C(CC(=O)c1ccccc1)Cc1ccccc1.[Cu]`, which growth inhibition is on record?
Answer: Its growth inhibition is 55.6%.

Question: Which growth inhibition does the source give for `CCOC(=O)c1ccccc1[N+](=O)[O-]` here?
Answer: Its growth inhibition is 8.7%.

Question: For `O=C(NN(C(=O)c1ccc([N+](=O)[O-])cc1)c1ccccc1)c1ccc([N+](=O)[O-])cc1`, which growth inhibition is on record?
Answer: Its growth inhibition is 14.1%.

Question: With `CC(=O)N1CCC(=O)/C(=C/c2ccccc2)C1` as the compound, how does the growth inhibition read?
Answer: Its growth inhibition is 32%.

Question: With `CC(=O)c1ccc(OC(=O)Nc2ccc(Cl)cc2)cc1` as the compound, how does the growth inhibition read?
Answer: The growth inhibition was 23.9%.

Question: Which growth inhibition does the source give for `CC(=O)Nc1cc(Cl)ccc1SC1OC(COC(C)=O)C(OC(C)=O)C(OC(C)=O)C1OC(C)=O` (stereo not given) here?
Answer: Its growth inhibition is 17.9%.

Question: Which growth inhibition does the source give for `CNC(=S)Nc1cccc(C)c1` here?
Answer: The growth inhibition was 4.55%.

Question: With `Cc1ccc(-n2nc(C)cc2C)nn1` as the compound, how does the growth inhibition read?
Answer: The growth inhibition was -9.75%.

Question: Which growth inhibition does the source give for `CCC(C(C)O)[N+](=O)[O-]` (stereo not given) here?
Answer: The growth inhibition was 10%.

Question: Which growth inhibition does the source give for `CC(=O)Nc1ccc(/C=C2\C(=O)Nc3ccccc32)cc1` here?
Answer: Its growth inhibition is -23%.

Question: For `CN1CCN(C)c2nc3ccccc3nc21`, which growth inhibition is on record?
Answer: Its growth inhibition is 1.8%.

Question: Which growth inhibition does the source give for `CC(C)CCCC(C)C1CCC2(C)C3CCC4C(C)(C)C(OCC(C)(C)C)CCC4(C)C3CCC12C` (stereo not given) here?
Answer: The growth inhibition was 4.7%.

Question: With `Cc1cccc(/C=C(\C#N)C(=O)c2ccccc2)c1` as the compound, how does the growth inhibition read?
Answer: Its growth inhibition is -13.6%.

Question: With `CC1CC(C)OC(C)(c2ccccc2)O1` (stereo not given) as the compound, how does the growth inhibition read?
Answer: The growth inhibition was -0.9%.

Question: Which growth inhibition does the source give for `CC(Br)CCc1ccccc1Br` (stereo not given) here?
Answer: The growth inhibition was -2.95%.
